High-throughput results (PubChem)
KDM5B inh: Primary screen for KDM5B Histone Demethylases FDH-coupled qHTS | Potency, µM (highest dose often 57.7 µM), actives largely listed as inhibitors | Lysine-specific demethylase 5B (Homo sapiens), Q9UGL1 | KDM5B demethylase, FDH-coupled NADH fluorescence (FDH is formaldehyde dehydrogenase) | 220,000 compounds, 2.6% hits | AID 1347165, 2019; active means well fitted inhibition curve with a large enough effect; inconclusive means small, poorly fitted or top-dose-only effect; inactive means no such curve, though single readings can be large or run the other way; further: potency means the concentration at half of the fitted maximal effect; 0% is about no effect; nearly all actives have a fitted effect of over 70% in size
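Coupled FDH/NAD⁺ fluorescence readout. KDM5BΔAP 200 nM final; compound titration, 10 min RT preincubation; substrate mix 12.5 µM H3K4me3, 25 µM 2-OG, 50 µM Fe(II), 100 µM ascorbate, 0.25 mM NAD⁺, 0.25 U/mL FDH; ΔRFU over 30 min.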
IP6K1 inhibitor: Primary qHTS assay for small molecule inhibitors of Inositol hexaphosphate kinase 1 (IP6K1) | IP6K1 kinase, ADP-Glo luminescence, 2 h; active compounds read low | activity change, % (series mostly up to about 58 µM) | 140,000 compounds, 0.81% hits | Inositol hexakisphosphate kinase 1 (Homo sapiens), Q92551; in the data active means activity change below about -25%; further: on the % scale 0 is the no-effect control and ±100 the full control effect
Target sequence (Q92551 whole entry, looked up): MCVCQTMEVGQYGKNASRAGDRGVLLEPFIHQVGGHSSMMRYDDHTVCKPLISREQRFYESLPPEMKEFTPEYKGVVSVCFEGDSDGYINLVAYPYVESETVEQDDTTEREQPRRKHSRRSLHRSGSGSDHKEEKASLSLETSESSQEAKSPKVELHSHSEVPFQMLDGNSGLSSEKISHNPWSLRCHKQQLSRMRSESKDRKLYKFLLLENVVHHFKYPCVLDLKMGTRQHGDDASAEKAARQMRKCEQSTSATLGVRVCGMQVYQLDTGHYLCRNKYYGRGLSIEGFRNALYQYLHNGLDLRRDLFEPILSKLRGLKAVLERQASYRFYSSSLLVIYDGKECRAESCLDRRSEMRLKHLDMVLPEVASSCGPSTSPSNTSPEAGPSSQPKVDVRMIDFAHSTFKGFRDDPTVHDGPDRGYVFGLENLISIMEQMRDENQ
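ADP-Glo luminescence measures ADP made by human IP6K1 during a 2 h RT reaction with ATP/IP6 (mix at 1.3 mM/130 uM); top library doses 57.5 and 19.1 uM final.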
* marks the source's active call; other numbers are inactive results; i = inactive; ? = inconclusive; · = no result shown. Sampled rows, rich in hits. Any-hit rate of the full collection: about 2.8%.

SMILES	KDM5B inh	IP6K1 inhibitor
O=c1ncn(Cc2ccccc2)c2ccc(-c3ccc(F)cc3)nc12	35µM*	13
COCCNC(=O)C[C@@H]1C[C@@H](C(C)C)[C@H](CNC(=O)C2CC2)C=C1C	35µM*	-6
COc1ccc(NC(=O)c2cc3c(=O)[nH]c(C)cn3n2)cc1OC	i	0
Cc1nc(N2CCCCC2)ncc1C(=O)NC1CCOC2(CCOCC2)C1 (centres undefined)	i	-8
CCn1nccc1C(=O)N1CCc2nc3cc(-c4ccccc4Cl)[nH]n3c(=O)c2C1	?	0
COc1ccc(-c2ccnc(N[C@H]3CO[C@H]4[C@@H]3OC[C@H]4OC(=O)Nc3cccc(C(F)(F)F)c3)n2)cc1	22µM*	-14
CC(=O)c1c(C)n(-c2ccccc2C)c2ccc(O)cc12	i	·
Cn1ncc2c(C(=O)NC3CCOC3)cc(-c3cccc(C(F)(F)F)c3)nc21 (centres undefined)	·	3
CN1CCN(c2ccc3ncc(Nc4ccccc4-c4ccccc4)n3n2)CC1	?	-8
Cc1cccc(CNC(=O)c2ccco2)c1	i	·
O/N=C/C(Cl)=C(Sc1ccc(Cl)cc1)Sc1ccc(Cl)cc1	i	·
COc1ccccc1Nc1ccnc(N2CCC(N[S+](=O)([O-])c3ccccc3)CC2)n1	·	11
O=C(NCCN1CCOCC1)c1cn2cc(-c3ccc(C(F)(F)F)cc3)sc2n1	·	5
COc1ccc(S(=O)(=O)N2CCc3nc4cc(-c5ccccc5)[nH]n4c(=O)c3C2)cc1	?	0
CCC(CC)C(=O)OCc1cc(=O)n2nc(C3CC3)sc2n1	?	9
COc1ccc(F)cc1-c1ccc(C(=O)O)cc1	100µM*	-11
Cc1cccc(CNC(=O)c2cc3c(N(C)Cc4ccccc4)nc(C)cn3n2)c1	25µM*	-9
CCCCCC(=O)N1CCC(=O)N(CCOC)C[C@H]2COc3ccccc3[C@H]21	·	9
CC(=O)N1CCN(C(=O)CCc2ccnc(N3CCOCC3)c2)CC1	28µM*	-8
CC(C)(C)c1ccc(NC(=O)O[C@@H]2CO[C@H]3[C@@H]2OC[C@@H]3Nc2nccc(-c3cccc(F)c3)n2)cc1	?	-4
Cc1csc(Sc2ccc(Cl)cc2)n1	i	·
CCOc1ccccc1C(=O)NC1CC(c2nnc(CN(C)C)n2C)C1 (centres undefined)	i	7
O=C(NC1CCCCC1)c1ccc2nnc(-c3ccc(OC(F)(F)F)cc3)n2c1	·	3
CCOC(=O)C1CCCN(C(=O)c2ccc3nc(-c4ccncc4)oc3c2)C1 (centres undefined)	·	3
O=C(CCc1c[nH]c2ccccc12)Nc1ccc(-c2nnc3n2CCCC3)cc1	i	-1
SMILES	KDM5B inh	IP6K1 inhibitor
CNC(=O)c1cc(-c2ccccc2)cc2c1OCCN2Cc1cccnc1	32µM*	-16
COc1ccc(-c2cc(-c3cccnc3OC)cn3cncc23)cc1	35µM*	-16
Cc1cccc(OCCN2CCC(CO)CC2)c1	i	·
COc1ccc(S(=O)(=O)NCCNc2cc(C)nc3ccnn23)cc1	28µM*	13
CN1CCN(C(=O)c2cc(-c3cccc(C(F)(F)F)c3)nc3c2cnn3C)CC1	·	31
Cc1[nH]c2ccccc2c1SCCNC(=O)c1ccc2ccccc2c1	i	·
CC1(COc2cccnc2)COc2ccc(C(=O)NCc3ccc(F)cc3)cc2N1 (centres undefined)	32µM*	8
O=C(NCCc1ccc(F)cc1)c1ccc2nnc(-c3ccc(Cl)cc3)n2c1	·	-2
COc1cccc(-c2cc3c(=O)n(CC(O)c4ccccc4)ccn3n2)c1 (centres undefined)	28µM*	0
O=C(NC1CCCC1)NC1CCN(Cc2cccc(-c3ccc(F)cc3F)c2)CC1	·	24
Cc1nc(CN2CC3(CCN(C)C3)c3cc(C(=O)NCc4cccs4)ccc32)cs1 (centres undefined)	35µM*	6
CCCCOC(=O)N1CCC2(CC1)[C@H](C(=O)OCC)[C@@H](OC)C(=O)N2C	·	14
Cn1ncc2c(C(=O)Nc3cccnc3)cc(-c3ccc(C(F)(F)F)cc3)nc21	·	-15
CC1=C(C(=O)Nc2ccccc2C)C(c2cccs2)n2nc(SCc3cc(C)ccc3C)nc2N1 (centres undefined)	i	0
O=C(NCc1cccc(C(F)(F)F)c1)C1CCN(c2ccnc3ccnn23)CC1	·	-3
Cc1ccc(C)c(S(=O)(=O)c2nnn3c2nc(NCCCOC(C)C)c2ccccc23)c1	?	42
O=C(Nc1cnc(-c2ccc(Cl)cc2)nc1)c1cccs1	?	-9
Cc1ccccc1NC(=O)CCn1cnc2onc(-c3ccc(F)cc3)c2c1=O	i	6
CN(C)C(=O)N1CCN(c2ccc3nnc(C4CC4)n3n2)CC1	·	-1
COc1ccc(CCc2nc3nccc(-c4ccc(OC)cc4F)n3n2)cc1	22µM*	1
O=C(Nc1ncc(-c2cccc(F)c2)c2c1OCC2)c1ccncc1	i	1
CCOc1ccc(NC(=O)CCc2c(C)nc3nc(C)nn3c2C)cc1	i	8
O=C1Nc2ccc(-c3ccc4c(c3)OCO4)cc2C(=O)N2C[C@@H](NS(=O)(=O)c3ccc(F)cc3)C[C@@H]12	32µM*	-13
O=C(Nc1ccccc1)c1ccc(Cn2ccn3nc4c(c3c2=O)CCCC4)cc1	22µM*	-5
O=C1N[C@H](CC(=O)N2CCN(c3ccccn3)CC2)C(=O)Nc2ccccc21	28µM*	-2
SMILES	KDM5B inh	IP6K1 inhibitor
Cc1nn(-c2ccc(C(F)(F)F)cc2)c(C)c1[C@@H]1C=C[C@@H](NC(=O)c2ccc(N(C)C)cc2)C1	32µM*	10
COCCn1c(C)nnc1-c1cc(-c2ccc(OC)c(OC)c2)ccn1	32µM*	-9
CC(NC(=O)Cc1csc2nc(-c3ccccc3)cn12)c1ccc(S(C)(=O)=O)cc1 (centres undefined)	i	·
COc1ccc(CN2CCc3nc(C4CC4)nc(-c4ccc(OC)cc4)c3CC2)cc1	?	-1
COc1ccc(-c2cc3c(nc2OC)nc(CC2CC2)n3C)cc1OC	i	9
COc1ccc(NC(=O)c2ccc3c(c2)C2(CCN(C)C2)CN3CC2CC2)cc1 (centres undefined)	?	14
O=C(NCCNC(=O)c1cc2ccccc2[nH]1)c1ccccn1	i	·
COc1cc(-c2ccc(C(F)(F)F)cn2)cc2c1OCCNC2	25µM*	5
Cc1noc(-c2ccn3c(CNC(=O)Cc4ccccc4Cl)nnc3c2)n1	25µM*	10
Cc1ncc2n1C(=O)N(C1CCN(Cc3ccc(F)cc3)CC1)C2	i	10
COc1cccc(C(=O)N2CCc3nc(C(C)C)nc(-c4ccc(O)cc4)c3CC2)c1	·	29
COc1ccc(CCc2nc3nccc(-c4ccco4)n3n2)cc1	?	7
CC1CCCC(C)N1C(=O)c1ccc2nc(-c3ccncc3)oc2c1 (centres undefined)	·	8
Cn1ncc2c(C(=O)NCc3cccnc3)cc(-c3cccnc3)nc21	·	26
CS(=O)(=O)CC[C@H](NC(=O)C1=C[C@@H](NC(=O)CCN)[C@@H](O)[C@H](O)C1)C(N)=O	40µM*	16
COc1ccccc1Nc1ncc2c(n1)CN(C(=O)c1cc3ccccc3n1C)CCN2	40µM*	-13
